Screening data from PubChem BioAssay.
Most compounds without a hit are left out; they make up all but 0.92% or so of the library.
RecA intein inh = inhibitors of M. tuberculosis RecA intein splicing. P9WHJ3. inhibition, % (no concentration beside the values). 290,000 compounds, 0.75% hits. cell-free RecA intein splicing, fluorescence; in the data active means inhibition above about 30%; inconclusive means no clear call, values can overlap the other calls;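 further: 0% = vehicle wells and 100% = reference inhibitor control wells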
Rv3671c protease = inhibitors of M. tuberculosis serine protease Rv3671c. P9WHR9. 320,000 compounds, 0.048% hits. inhibition, % at 5.96 µM; in the data active means inhibition above about 38%;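 further: extracellular domain of Rv3671c used as enzyme; 0% = enzyme with DMSO and 100% = no enzyme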
Mtb UGM inh = inhibitors of M. tuberculosis UDP-galactopyranose mutase; purified UGM, fluorescence polarization probe displacement; inhibition, % at 10 µM; 320,000 compounds, 0.06% hits; AID 504406; in the data active means inhibition above about 10%, passing the limit was not always enough; inconclusive means no clear call, values can overlap the other calls
Target sequence (P9WIQ1 whole entry, looked up): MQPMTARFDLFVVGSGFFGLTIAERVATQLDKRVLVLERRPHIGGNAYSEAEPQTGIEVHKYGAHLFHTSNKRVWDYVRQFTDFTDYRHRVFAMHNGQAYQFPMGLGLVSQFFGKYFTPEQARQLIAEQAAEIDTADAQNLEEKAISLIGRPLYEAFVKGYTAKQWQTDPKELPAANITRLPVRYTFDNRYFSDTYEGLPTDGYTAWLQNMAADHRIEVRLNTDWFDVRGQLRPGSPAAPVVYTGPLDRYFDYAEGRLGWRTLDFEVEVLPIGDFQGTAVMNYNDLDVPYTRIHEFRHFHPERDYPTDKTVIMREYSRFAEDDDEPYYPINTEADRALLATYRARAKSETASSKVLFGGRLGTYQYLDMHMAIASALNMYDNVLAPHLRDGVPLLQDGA
Mtb hypoxia rep = reduces hypoxia-regulated biosensor signal in M. tuberculosis | M. tuberculosis hypoxia-regulated fluorescent reporter, fluorescence | fluorescence inhibition, % (no concentration beside the values) | 300,000 compounds, 0.1% hits | AID 1159583; in the data active means fluorescence inhibition mostly above about 23%, no sharp cut-off; inactive means mostly below about 17%
Mtb betalactam = beta-lactam sensitization of Mtb H37Rv | M. tuberculosis H37Rv growth with meropenem, percent inhibition | inhibition, % at 25 µM | 330,000 compounds, 0.27% hits | AID 434955;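 further: growth measured after seven days incubation then overnight dye step; 0% = bacteria only wells and 100% = bacteria with antibiotic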
FadD28 binding = blocks FadD28 binding to the bisubstrate probe | AID 588549 | fluorescence polarization | inhibition, % at 12.5 µM | 360,000 compounds, 0.22% hits; in the data active means inhibition above about 8.5%, passing the limit was not always enough; inconclusive means no clear call, values can overlap the other calls
GFP chromophore = counter-screen: blocks GFP chromophore formation; 2,100 compounds, 83% hits; EC50, µM; cell-free GFP chromophore formation, fluorescence; shares compounds with RecA intein inh; AID 434968
Active calls of the source: *; ? = inconclusive; . = not tested or not shown. Unless noted, how the calls were made is not given here.

SMILES	RecA intein inh	Rv3671c protease	Mtb UGM inh	Mtb hypoxia rep	Mtb betalactam	FadD28 binding	GFP chromophore
O=C(COC(=O)/C=C/c1ccc(Cl)cc1)Nc1cccc(S(=O)(=O)NC2=NCCCCC2)c1	.	-16	0	22	1	-3	.
N#CC1(NC(=O)COC(=O)c2cc(O)c3ccccc3c2O)CCCCC1	81*	-83	-3	-3	0	2	4.8*
CCCNC(=O)c1nnsc1S(=O)c1ccc(Cl)cc1 (stereo not drawn)	55*	.	.	24	.	-1	39*
COC(=O)CSc1nc2sc3c(c2c(=O)n1C1CCCCC1)CCN(C)C3	39*	-11	-2	.	32	.	>38
COC1=C(c2ccccc2)C(=O)c2ccccc2C1=O	69*	-18	2	9	4	0	14*
Fc1ccc(C=NNC(=S)Nc2ccc(Cl)cc2Cl)cc1	.	.	.	5	.	.	.
C/C(=N\Nc1ccc(Cl)c(C(=O)O)c1)c1ccc[nH]1	0	-2	-1	.	-3	28*	.
COc1ccccc1-c1c(C)oc2cc(OC(=O)c3ccco3)ccc2c1=O	31*	-1	0	6	1	-3	.
N=C1C(=O)OCC1c1ccccc1NC(=O)c1ccc(F)cc1 (stereo not drawn)	1	2	0	13	-3	-3	.
COC(=O)N/N=C\c1ccc(OC(=O)c2ccco2)cc1	40*	12	-2	.	45	-3	>38
COC(=O)c1ccc(C)cc1	.	0	.	.	-1	-2	.
Cc1ccc(NC(=O)c2nc(S(=O)(=O)Cc3ccccc3C)ncc2Cl)cc1C	39*	-32	2	.	20	-3	1.3*
O=C1c2ccccc2-c2onc3ccc(N4CCCC4)c1c23	55*	.	.	4	.	?	24*
Oc1ccc(/C=N/N=C/c2ccc(O)c(O)c2)cc1O	-6	-10	5	.	3	3	.
O=c1[nH]cc(N=Cc2cc(Cl)cc(Cl)c2O)c(=O)[nH]1	77*	-17	2	3	0	0	13*
Nc1c(O)cccc1C(=O)O	71*	-64	0	-6	-2	-1	6.1*
COc1ccc(CS(=O)(=O)/C(Cl)=C(/Cl)C(=O)Nc2ccc(OC)nc2)cc1	78*	-12	2	.	60	-4	9.7*
CCOc1ccc(CNC(=O)NS(=O)(=O)c2ccc(OC)cc2)cc1	-3	0	1	-1	1	-1	.
Nc1ccc2cn[nH]c2c1	78*	0	1	.	-1	-3	22*
O=C1Cc2ccccc2C(=O)N1CCc1ccccc1	92*	-51	0	.	-2	-2	5.5*
CCOC(=O)CS(=O)(=O)c1nc(-c2ccccc2)cc(C(F)(F)F)n1	72*	-8	-1	.	93	-3	5.9*
Cc1ccc(SCc2[nH]nc3c2C2(CCSCC2)C(C#N)=C(N)O3)cc1	60*	-4	3	-3	-1	-4	16*
O=C(NCCc1ccccc1)C(c1cccs1)N(C(=O)CCl)c1ccc(Cl)cc1 (stereo not drawn)	74*	-6	0	19	73	-1	0.51*
CCC(=O)N/N=C(\C)CC(=O)Nc1cccc([N+](=O)[O-])c1	76*	3	2	.	2	-3	29*
CCC(=Nc1ccccc1OC)C1=C(O)CC(c2ccccc2)CC1=O (stereo not drawn)	0	2	0	0	0	-3	.
SMILES	RecA intein inh	Rv3671c protease	Mtb UGM inh	Mtb hypoxia rep	Mtb betalactam	FadD28 binding	GFP chromophore
CCOC(=O)c1ccc(-n2[nH]c(-c3ccccc3)cc2=O)cc1	67*	-52	-1	-3	-1	-2	3.3*
CCCCn1c(NC(=O)c2ccco2)c(C(=O)OCC)c2nc3ccccc3nc21	-65	-207	0	-7	17	-6	.
C=CCOC(=O)C1=C(C)OC(N)=C(C#N)C1c1ccoc1 (stereo not drawn)	.	-10	-6	-3	?	1	.
O=c1cc(-c2c(F)c(F)c(F)c(F)c2F)oc2c(F)c(F)c(F)c(F)c12	86*	-39	1	.	100	.	13*
Cc1n[nH]c(C)c1CCN(C)C(=O)C1CCC(=O)N(CC2CCCCC2)C1 (stereo not drawn)	.	7	1	1	?	-3	.
CC1(C(=O)Nc2cnc3ccccc3c2)CCN1Cc1ccccc1OC(F)F (stereo not drawn)	.	.	.	.	.	-2	.
CCC(C)C(NC(=O)CCCNC(=O)CCC(=O)OC1O[C@H]2OC3(C)CC[C@H]4[C@H](C)CCC(C1C)C24OO3)C(=O)O (stereo partly drawn)	1	0	0	.	4	-2	.
O=[N+]([O-])c1cc(Br)c(Nc2ccccc2)c([N+](=O)[O-])c1	64*	6	7	23	100	-3	20*
Cc1[nH][nH]c(=O)c1C(c1ccc([N+](=O)[O-])cc1)c1c(C)[nH][nH]c1=O	96*	2	-2	14	-6	-2	0.69*
Nc1cccc(Nc2ccccc2)c1	2	-2	-1	7	52	-2	.
CCc1ccc(S(=O)(=O)N=C2C=CC(=O)c3ccccc32)cc1	.	.	.	-4	.	.	.
CN1c2ccccc2C(C)(C)C12C=Nc1c(ccc3ccccc13)O2 (stereo not drawn)	79*	-68	-1	.	2	2	25*
COc1ccc(OCc2cc(C(=O)N3CCCC(OC)C3)no2)c2ccccc12 (stereo not drawn)	35*	2	0	.	0	-5	30*
O=c1[nH][nH]c(-c2ccccc2O)c1C(C[N+](=O)[O-])c1ccccc1 (stereo not drawn)	6	4	-1	.	55	-7	.
Cc1cc(C)c(S(=O)(=O)/N=C2\C=C(Nc3ccc(C(=O)O)cc3)C(=O)c3ccccc32)c(C)c1	96*	-155	4	.	10	?	0.87*
COC(=O)c1ccc(NC(=O)CNS(=O)(=O)c2cccs2)cc1	-1	-7	-1	-9	7	3	.
CCc1ccc(S(=O)(=O)/N=C2\C=CC(=O)c3ccccc32)cc1	93*	-93	1	.	6	.	1.7*
CC(=O)Nc1sc(N/N=C\c2ccccc2Cl)nc1-c1cccs1	1	1	-3	.	0	-2	.
O=[N+]([O-])c1ccc(O)c2ncccc12	43*	-2	-1	.	82	-4	25*
COc1cc(/C=C2/SC(=S)N(Cc3ccccc3)C2=O)cc(Cl)c1O	-3	-105	-12	.	4	-1	.
